Most compounds without a hit are left out; they make up all but 11% or so of the library.
HTT ATP protect: cytoprotection in Huntington HTT-Q103 PC12 cell model | PC12 HTT-Q103 induced, cytoprotection, ATP luminescence, 40 h | AID 1471 | 230,000 compounds, 0.14% hits | Potency, µM (series often up to 56.4 µM), inactives show cytoprotection (ATP increase), hits mostly activators; note: potency is the fitted concentration of half-maximal effect; % of control where 0% means no effect; nearly all actives have a fitted effect of over 45% in size
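ATP quantification (ATPlite) reports survival of PC12 cells in which tebufenozide, 100 nM final, switches on Htt exon 1 with 103 glutamines linked to GFP; compounds are titrated.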
HPGD inh: HPGD (human) dehydrogenase inhibition. P15428. purified HPGD, NADH fluorescence kinetic, PGE2 substrate. Potency, µM, for the others: at the highest dose activity change, negative = inhibition, actives largely listed as inhibitors. 150,000 compounds, 4.3% hits. AID 894; active = well fitted inhibition curve with a large enough effect, not every such curve was filed as active; inconclusive = small, poorly fitted or top-dose-only effect, or another doubt; inactive = no such curve, though single readings can be large or run the other way; note: potency is the fitted concentration of half-maximal effect; % is set by controls: 0 for no effect and ±100 for the full control effect
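20 nM HPGD preincubated 15 min at room temperature with compound in 50 mM Tris-HCl pH 8, 0.01% Tween 20. Started with 1 mM NAD+ and 30 uM prostaglandin E2; NADH fluorescence (360/450 nm) read 5 times over 30-s intervals, last minus first.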
ALDH1A1 block: inhibitors of human aldehyde dehydrogenase 1A1; P00352; Purified ALDH1A1, NADH fluorescence, propionaldehyde substrate; Potency, µM (titrated, usually from 75.3 µM), without a hit: at the top dose activity, negative = inhibition, actives largely listed as inhibitors; 220,000 compounds, 7.3% hits; active = well fitted inhibition curve with a large enough effect, not every such curve was filed as active; inconclusive = small, poorly fitted or top-dose-only effect, or another doubt; inactive = no such curve, though single readings can be large or run the other way;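 note: potency is the fitted concentration of half-maximal effect; plate controls were no enzyme wells and a reference inhibitor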
Target sequence (P00352 whole entry, looked up): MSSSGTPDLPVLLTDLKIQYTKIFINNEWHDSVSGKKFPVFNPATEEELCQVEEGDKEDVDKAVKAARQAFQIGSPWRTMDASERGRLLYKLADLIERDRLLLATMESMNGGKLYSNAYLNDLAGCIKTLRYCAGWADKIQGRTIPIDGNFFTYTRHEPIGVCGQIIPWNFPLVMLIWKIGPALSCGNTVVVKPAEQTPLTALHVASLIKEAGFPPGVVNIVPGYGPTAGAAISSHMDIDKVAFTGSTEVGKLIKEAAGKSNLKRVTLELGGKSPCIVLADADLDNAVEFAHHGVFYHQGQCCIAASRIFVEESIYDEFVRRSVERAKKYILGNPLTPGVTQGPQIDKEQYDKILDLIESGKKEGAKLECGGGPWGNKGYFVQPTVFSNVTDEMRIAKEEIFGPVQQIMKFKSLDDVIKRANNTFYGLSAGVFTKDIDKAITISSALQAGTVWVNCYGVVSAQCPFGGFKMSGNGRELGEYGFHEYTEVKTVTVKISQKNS
PNC assembly inh: inhibitors of perinucleolar compartment assembly; PC3M PTB-GFP, PNC prevalence imaging, 16 h; active compounds read low; activity change (PNC), negative = inhibition, % at 10 µM; 140,000 compounds, 3.1% hits; AID 2417;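 active = readout at or below -70, meaning at least 70% loss of cells showing the perinucleolar compartment, a nuclear body marking cancer cells; inconclusive = readout between -30 and a set limit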;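 note: plate controls were DMSO wells for no effect and camptothecin positive control wells for full effect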
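PC3M cells stably expressing PTB-GFP, 750–1000 cells/well, treated 16 h at 37 °C with compound (23 nl of library stock), in duplicate. After paraformaldehyde fixation and Hoechst stain, imaged at 20x; PNC prevalence scored by image analysis.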
CBFb RUNX1 block: blocks binding between human CBF-beta and RUNX1 | 230,000 tested, under 10 active | Potency, µM (highest dose often 59.8 µM), for the others: at the highest dose activity, negative = inhibition, most hits filed as inhibitors | AID 1477 | Q01196+Q13951 | AlphaScreen CBFb-His/RUNX1-biotin binding, biochemical; note: % of control where 0% means no effect
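Inhibition was taken as any reduction in AlphaScreen signal from the CBF-beta–RUNX1 pair (His and biotin tags, 30 nM each), measured after compound (15 min) and bead (90 min) incubations at room temperature.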
HttQ103 aggreg: inhibitors of mutant huntingtin aggregate formation in PC12 cells | PC12 HttQ103-GFP aggregates, Acumen cytometry, 40 h | Potency, µM (titrated, usually from 46.1 µM), for inactives: at the highest dose activity change, negative = inhibition, actives largely listed as inhibitors | 220,000 compounds, 1.1% hits; note: potency is the fitted concentration of half-maximal effect; % is set by controls: 0 for no effect and ±100 for the full control effect; nearly all actives have a fitted effect of over 60% in size
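Steps: seed 1500 PC12 HTTQ103-GFP cells/well; add tebufenozide, 100 nM final; add compound titration; add ATPLite reagent; quantify GFP aggregates by laser scanning cytometry.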
Starred values were filed as active, the others as inactive; ? = inconclusive; . = no result given; [ ] = dose if it differs, or a comment. Unless noted, calls come from the whole dose curve; as a rule, active = well fitted curve in the direction sought with a large enough effect; inconclusive = small, poorly fitted or top-dose-only effect, or another doubt; inactive = no such curve, though single readings can be large; an effect the other way counts as inactive or inconclusive.

SMILES	HTT ATP protect	HPGD inh	ALDH1A1 block	PNC assembly inh	CBFb RUNX1 block	HttQ103 aggreg
Cc1cc(C)n(Cc2ccccc2)c(=O)c1S(=O)(=O)c1ccccc1	-14%	-5%	?	30	-1%	-16%
C=C(C)C(=O)OCC(C)O (stereo not drawn)	-5%	-3%	-1%	.	17%[21.7 µM]	.
COc1ccc(NC(=O)CSc2nnc(-c3ccccn3)n2N)cc1	-21%[0.074 µM]	-12%	4%	21	-10%	-8%
O=C(CN1CCNCC1)Nc1ccc(Oc2ccccc2)cc1	-2%	-1%	2%	-16	0%	-8%
CC1CCCCC1NC(=O)CSc1nc2ccccc2c(=O)n1Cc1ccco1 (stereo not drawn)	-26%	-3%	4%	2	5%	-18%
Nc1ccccc1C(=O)/C=C/c1ccccc1	.	-9%	8%	.	-4%	.
Cc1ccc(OCC(=O)c2cc(C)n(CC(F)(F)F)c2C)c([N+](=O)[O-])n1	21%	.	20µM*	.	2%	?
Cn1cnnc1SCCC(=O)Nc1ccccc1	-6%	.	-6%	28	8%	1%
c1ccc(-c2cc3c(ccc4nonc43)nn2)cc1	-7%	-15%	?	-20	2%	8%
CN(C)c1ccc(/C=C/c2ccc3ccccc3[n+]2C)cc1	-71%[10 µM]	-2%	-15%	5	-19%	2.5µM*
CC1(C)CC2CC(C)(CN2C(=O)COC(=O)Cn2[nH]c(=O)c3ccccc3c2=O)C1 (stereo not drawn)	-9%	-11%	-1%	-88*	4%	20%[9.22 µM]
NC(=O)C1=CN([C@@H]2O[C@@H](COP(=O)(O)OP(=O)(O)OC[C@@H]3O[C@H](n4cnc5c(N)ncnc54)[C@@H](OP(=O)(O)O)[C@@H]3O)[C@H](O)[C@@H]2O)C=CC1	-16%[1.9 µM]	.	.	.	.	.
CC(=O)OCC(=O)[C@]1(O)C(C)CC2C3CCC4=CC(=O)C=C[C@@]4(C)[C@]3(F)C(O)C[C@@]21C (stereo partly drawn)	-61%	-11%	4%	.	0%	.
CCOC(=O)c1ccc(NC(=O)CN2C(=O)CCC2=O)cc1	17%[10 µM]	-6%	-5%	5	7%	0%
O=C(O)CC1S/C(=N/N=C/c2ccc([N+](=O)[O-])cc2)N(c2ccc(O)cc2)C1=O (stereo not drawn)	-29%[1.9 µM]	.	?	.	-2%	0%[9.22 µM]
O=C1CC(NNC(=O)c2cccc(F)c2)C(=O)N1 (stereo not drawn)	-9%[10 µM]	.	4%	.	2%	-23%[9.22 µM]
O=C(O)c1ccc(N/N=C/C2=C(N3CCOCC3)C(=C\c3ccccc3)/CC2)cc1	-3%[10 µM]	.	.	.	?	7%[9.22 µM]
O=C(Cn1nnc(-c2ccccc2-n2cnnn2)n1)c1ccccc1	9%[10 µM]	-29%	13µM*	?	1%	-5%
CC(NC(=O)C1CC=CCC1C(=O)O)C1CC2CCC1C2 (stereo not drawn)	-3%	3%	7%	?	4%	12%
CCOC(=O)/C(C#N)=C/c1ccc(SC)cc1	-31%	.	18µM*	.	-1%	-20%
CCOC(=O)c1c(C)[nH]c(N=Nc2ccccc2C)c1C	6%	-14%	-1%	?	?	-7%
O=C(CSc1nnc(NC(=O)c2ccccc2Cl)s1)Nc1ccc2c(c1)oc1ccccc12	.	-6%	18µM*	-23	-2%	1%
CCCCn1c(-c2csc(CC)c2)n[nH]c1=S	.	?	?	?	-23%	7%
O=C(NCc1nc2ccccc2[nH]1)C1=C[C@H](c2coc3ccccc3c2=O)C[C@H](OCc2ccc(CO)cc2)O1	-15%[10 µM]	.	.	.	-2%	5%[9.22 µM]
COc1ccc(-c2noc(CCC(=O)Nc3cccnc3)n2)cc1OC	-7%	-26%	?	-100*	-7%	6%
O=C(CSc1ccccn1)Nc1ccc(NC(=O)CSc2ccccn2)cc1	-11%[10 µM]	.	-7%	.	-1%	-10%[9.22 µM]
COc1ccc(C(=O)N/N=C/c2ccc(OC)c(CSc3ccccn3)c2)cc1	20%[10 µM]	32µM*	?	-7	-6%	3%
O=C(NCCCn1ccnc1)C(=O)c1c[nH]c2ccccc12	.	.	3%	.	12%	38%

Compound activity from PubChem.
